One test concerns EPHB6.
`COC(=O)C(NC(=O)NC1CCN(c2ccnc(Nc3ccc(F)cc3)n2)C1)c1ccccc1` (centres unmarked) [GSK1379712]: the Kd worked out at 58 nM.

In turn, `FC(F)(F)c1ccccc1-c1cc(-c2c[nH]nc2-c2ccccn2)ccn1` [GW679396] yielded a Kd of 8500 nM.

For `COc1ccc(Nc2nccc(N3CCC(NC(=O)C(C)c4ccc(Cl)cc4)CC3)n2)cc1` (centres unmarked) [GSK1379812], the Kd is over 10000 nM.

In turn, `Nc1ncnc2occ(-c3ccc4c(c3)CCN4C(=O)Cc3cc(F)ccc3F)c12` [GSK2645446] had a Kd of 500 nM.

A further test has as its system ERBB2.
As for `CS(=O)(=O)CCNCc1nc(-c2ccc3ncnc(Nc4ccc5c(cnn5Cc5ccccc5)c4)c3c2)cs1.Cl.Cl` [GW569716], the Kd amounted to 1.1 nM.

Compound `COc1cc2ncnc(Nc3cccc(Br)c3)c2cc1OC.Cl` [GI230329] returned a Kd of 85 nM.

`Cn1cncc1-c1cc2c(Nc3ccc(OCc4ccccc4)cc3)ncnc2cn1` [GW281179] came in with a Kd of 17 nM.

With `CS(=O)(=O)CCNCc1nc(-c2ccc3ncnc(Nc4ccc(OCc5ccccc5)c(Cl)c4)c3c2)cs1.Cl` [GW582764], the Kd came to 4 nM.

The subject of another test is T1, ERK8.
T1 construct: gene MAPK15
As to `O=C(Nc1n[nH]c2nc(-c3cccs3)c(Br)cc12)C1CC1` [SB-735297], the Kd is 130 nM.

Compound `O=C(Nc1n[nH]c2cc(-c3ccsc3)ccc12)C1CC1` [SB-732932] yielded a Kd of 48 nM.

`Cc1cccc2c(-c3ccncn3)c(-c3ccc(F)cc3)nn12` [GW515532]: the Kd was over 10000 nM.

For a further test, the system named is GAK.
As to `COc1cc2ncnc(Nc3cccc(Br)c3)c2cc1OC.Cl` [GI230329], binding was characterised by a dissociation constant (Kd) of 29 nM.

In turn, `c1ccc(-c2ccnc3[nH]ccc23)cc1` [SB-693578] showed a Kd of 3700 nM.

`COc1cccc(C2=C(Nc3cc(Cl)c(O)c(Cl)c3)C(=O)NC2=O)c1` [SB-390767] yielded a Kd of over 10000 nM.

The subject of another test is GSK3A.
The compound `COc1ccc(CSc2nnc(-c3ccc4nccn4c3)o2)cc1C(F)(F)F` came in with a Kd of 250 nM.

`O=c1cc(N2CCOCC2)nc2n(Cc3ccccc3F)ccn12` [GSK2297428] gave a Kd of over 10000 nM.

As to `O=C(Nc1n[nH]c2nc(-c3ccco3)c(Br)cc12)C1CCN(Cc2ccccc2)C1.O=C(O)[C@H](O)[C@@H](O)C(=O)O` (centres unmarked) [SB-742034], the Kd was found to be 130 nM.

Turning to `O=C(Nc1n[nH]c2nc(-c3cccs3)c(Br)cc12)C1CC1` [SB-735297], the Kd turned out to be 91 nM.

`O=C(Nc1n[nH]c2nc(-c3cccs3)c(Br)cc12)C1CCCC1` [SB-743341] had a Kd of 62 nM.

Compound `COc1ccc(CSc2nnc(-c3ccc4ncsc4c3)o2)cc1C(F)(F)F` returned a Kd of 79 nM.

Another test concerns GSK3B.
As to `COc1ccc(CSc2nnc(-c3ccc4nccn4c3)o2)cc1C(F)(F)F`, binding was characterised by a dissociation constant (Kd) of 22 nM.

Compound `O=C(Nc1n[nH]c2nc(-c3cccs3)c(Br)cc12)C1CCCC1` [SB-743341] had a Kd of 120 nM.

The compound `COc1ccc(CSc2nnc(-c3ccc4ncsc4c3)o2)cc1C(F)(F)F` yielded a Kd of 39 nM.

Values taken from article PMC5540273 (PLoS ONE, 2017).
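Note: kd values determined as follow-up on hits from a single-replicate KINOMEscan panel screen.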
